What all share (format): functional
The target of experiment [1] is Solute carrier family 2, facilitated glucose transporter member 1 (Homo sapiens) (UniProt P11166). Description: ST_JUDE_LEISH: Cytotoxicity at 2uM final concentration against transgenic Leishmania Mexicana promastigotes LmGLUT1 that are glucose transport deficient and complemented with the human glucose transporter GLUT1. Activity is measured by DNA content using SYBR green in vitro.

The target in experiment [2] is Hexose transporter 1 (Plasmodium falciparum) (UniProt O97467). In words: ST_JUDE_LEISH: Cytotoxicity at 2uM final concentration against transgenic Leishmania Mexicana promastigotes LmPfHT that are glucose transport deficient and complemented with the Plasmodium falciparum hexose transporter. Activity is measured by DNA content using SYBR green in vitro.
Experiment [3] deals with Glucose transporter (Leishmania mexicana) (UniProt O61059). Description: ST_JUDE_LEISH: Cytotoxicity at 2uM final concentration against transgenic Leishmania Mexicana promastigotes LmGT2 that are glucose transport deficient and complemented with the L. Mexicana glucose transporter 2. Activity is measured by DNA content using SYBR green in vitro.

Sequence of Solute carrier family 2, facilitated glucose transporter member 1 (Homo sapiens) (P11166 whole entry): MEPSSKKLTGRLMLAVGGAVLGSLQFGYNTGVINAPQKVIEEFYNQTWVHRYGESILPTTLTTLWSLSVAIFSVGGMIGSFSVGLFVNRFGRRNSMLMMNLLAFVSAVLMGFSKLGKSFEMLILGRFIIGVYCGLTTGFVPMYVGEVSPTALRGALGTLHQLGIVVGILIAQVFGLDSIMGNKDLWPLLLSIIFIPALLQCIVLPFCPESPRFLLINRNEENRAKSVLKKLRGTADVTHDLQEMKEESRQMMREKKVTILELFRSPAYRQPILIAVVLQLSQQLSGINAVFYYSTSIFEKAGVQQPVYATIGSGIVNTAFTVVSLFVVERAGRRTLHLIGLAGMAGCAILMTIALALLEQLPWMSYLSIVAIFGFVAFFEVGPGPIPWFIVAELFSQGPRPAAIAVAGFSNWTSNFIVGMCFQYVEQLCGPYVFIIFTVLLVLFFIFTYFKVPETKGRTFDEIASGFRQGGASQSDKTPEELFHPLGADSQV

Take `CN(C)c1ccc(Br)c(Br)c1`: the inhibition – broadly, the change of the read-out against control, counted positive when it falls – in experiment [1] was 3.2%; in experiment [2] it was 4.63%; in experiment [3] it was -1.28%.

In the case of `O=C(C=Cc1cccs1)Nc1ccc(-c2nc3ccccc3[nH]2)cc1`, the results for the inhibition in experiment [1], in experiment [2] and in experiment [3] were 1.65%, 0.72% and 3.04%, respectively.

Regarding `CN(C(=O)c1nn(-c2ccccn2)c2nccc(-c3cccs3)c12)C1CCCCC1`, the inhibition in experiment [1] worked out at 5.01%; in experiment [2], 5.58%; in experiment [3], 3.33%.

Take `Cc1cc(C(=O)CSc2nc3ccccc3n2-c2ccccc2)c(C)n1C1CCS(=O)(=O)C1` (stereo not drawn): the inhibition in experiment [1] is 0.82%; in experiment [2], -1.32%; in experiment [3], 0.44%.

Regarding `Clc1cc(Cl)cc(Nc2ccnc(Nc3cc(Cl)cc(Cl)c3)n2)c1`, the inhibition in experiment [1] turned out to be 4.6%; in experiment [2] it was 2.75%; in experiment [3], 2.57%.

In the case of `CN1CC[C@@H](Oc2cc(CNC(=O)c3ccc(-c4ccc(Cl)cc4)s3)ccc2C(F)(F)F)C1`, the inhibition in experiment [1] is -1.97%; in experiment [2], -1.98%; in experiment [3], -1.59%.

For `COc1cc(N(C)Cc2cnc3nc(N)nc(N)c3n2)cc(OC)c1OC`, the results for the inhibition in experiment [1], in experiment [2] and in experiment [3] were 4.09%, 3.84% and 3.15%, respectively.

As for `COCCN1CCN(Cc2ccc(-c3ccc(-c4nc5cc(F)ccc5[nH]4)cc3)cc2)CC1`, the inhibition turned out to be 6.74% in experiment [1], 3% in experiment [2] and 0.87% in experiment [3].

For `CC(=O)Nc1ccc(CN2CCCN(c3cc(NC(=O)c4cccc(C)c4)ccn3)CC2)cc1`, the inhibition in experiment [1] turned out to be 8.6%; in experiment [2], 11.9%; in experiment [3], 10.9%.

Turning to `O=C(Nc1cccc(CN2CCCN(Cc3ncc[nH]3)CC2)c1)c1ccc2ccccc2c1`, the inhibition was -2.43% in experiment [1], -3.48% in experiment [2] and 1.4% in experiment [3].

With `CC(C)(CNCc1ccc(Cl)c(Cl)c1)c1nc(-c2ccc(Cl)c(O)c2)c(-c2ccncc2)[nH]1`, the inhibition in experiment [1] is 0.8%; in experiment [2], 3.02%; in experiment [3], 4.37%.

On to `Cc1c(Cl)cccc1S(=O)(=O)Nc1cccc(CCN2CCC(N3CCCCC3)CC2)c1`, for which the inhibition in experiment [1] was determined as 2.7%; in experiment [2] it was 4.32%; in experiment [3], 2.25%.

As for `CCOc1cc(C(=O)N[C@@H](Cc2ccccc2)[C@H](O)CNCc2cc(OC)cc(OC)c2)cc(N2CCCS2(=O)=O)c1`, the inhibition in experiment [1] is -0.26%; in experiment [2] it was -0.9%; in experiment [3] it was 1.04%.

On to `OC1CCCN(Cc2ccc(-c3cccc(-c4nc5cc(F)ccc5[nH]4)c3)cc2)C1` (stereo not drawn), for which the inhibition in experiment [1] is 7.7%; in experiment [2] it was 7.1%; in experiment [3], 5.69%.

Consider `Nc1cccc(-c2ccc3ccnc(N)c3c2)c1`, for which the inhibition in experiment [1] was found to be 3.63%; in experiment [2], 4.39%; in experiment [3], 3.35%.

Turning to `CN(C)c1ccc(-c2csc(C(=O)NCC3CCN(CCC(C)(C)C)C3)c2)cc1` (stereo not drawn), the figures for the inhibition in experiment [1], in experiment [2] and in experiment [3] were -0.84%, -0.06% and 0.06%, respectively.

As for `CN(C)Cc1cccc(-c2ccc(Nc3nccc(NCC(O)c4ccccc4)n3)cc2)c1` (stereo not drawn), the values for the inhibition in experiment [1], in experiment [2] and in experiment [3] were 2.6%, 3.43% and 3.53%, respectively.

As for `Oc1ccc2nc(NCCCc3ccccc3)nc(NCCc3ccccc3)c2c1`, the inhibition is 3.71% in experiment [1], 4.97% in experiment [2] and -0.15% in experiment [3].

With `CCN(CC)CCNc1c2ccc(Cl)cc2nc2ccc(OC)nc12`, the inhibition in experiment [1] turned out to be 3.46%; in experiment [2], 3.09%; in experiment [3], 3.99%.

On to `Cc1cc(-c2nc3ccc(CN4CCN(C)CC4)cc3[nH]2)nn1Cc1cc(Cl)ccc1OCc1ccccc1`, for which the values for the inhibition in experiment [1], in experiment [2] and in experiment [3] were 3.84%, 3.27% and 2.54%, respectively.

Turning to `O=C(NCc1ccc(C(=O)NC2CCCCC2)cc1)c1ccc(O)c(-c2ccc(Cl)c(Cl)c2)c1`, the inhibition came to 2.46% in experiment [1], 1.38% in experiment [2] and 1.41% in experiment [3].

As for `CC(=O)Nc1ccc(OCCCCN(Cc2ccccc2C(F)(F)F)c2ccc(C#N)c(C(F)(F)F)c2)cc1`, the inhibition in experiment [1] worked out at 1.93%; in experiment [2] it was 6.69%; in experiment [3], 7.15%.

On to `O=C(Nc1cccc(F)c1)NC1CCN(c2ccnc3cc(Cl)ccc23)C1` (stereo not drawn), for which the inhibition in experiment [1] came out at 2.72%; in experiment [2] it was 2.74%; in experiment [3] it was 4.22%.

In the case of `Oc1cccc(-c2nc(-c3ccccc3)c(-c3ccc(Oc4ccc(-c5[nH]c(-c6cccc(O)c6)nc5-c5ccccc5)cc4)cc3)[nH]2)c1`, the results for the inhibition in experiment [1], in experiment [2] and in experiment [3] were 1.24%, 2.89% and 1.33%, respectively.

Take `CCCCOP(=O)(OCCCC)C(=Cc1ccc(O)c2ccccc12)P(=O)(OCCCC)OCCCC`: the inhibition in experiment [1] stood at 5.02%; in experiment [2], 4.67%; in experiment [3], 5.24%.

As for `Cc1cccc(Cn2ccc3c4c(N)nc(N)nc4ccc32)c1`, the values for the inhibition in experiment [1], in experiment [2] and in experiment [3] were 80.8%, 81.5% and 81.5%, respectively.

Take `Fc1ccc2[nH]c(-c3ccc(-c4ccc(CNCCc5cccnc5)cc4)s3)nc2c1`: the inhibition was found to be 6.23% in experiment [1], 3.19% in experiment [2] and 3.21% in experiment [3].

`Cc1ccccc1CNc1nccc(NCCC(=O)Nc2ccccc2)n1`: the figures for the inhibition in experiment [1], in experiment [2] and in experiment [3] were 4.53%, 2.1% and 0.01%, respectively.

Regarding `C/C=C/COc1ccc2ccccc2c1CNCCCCCCCCNCc1c(OC/C=C/C)ccc2ccccc12`, the inhibition was found to be 16.7% in experiment [1], 7.28% in experiment [2] and 1.19% in experiment [3].

As to `Cc1cc(-c2cnc(N)c(-c3ccc(N4CCN(C)CC4)cc3)c2)cc(C)c1O`, the inhibition amounted to 3.43% in experiment [1], 0.67% in experiment [2] and 2.45% in experiment [3].

Take `O=C(Nc1ccc2c(c1)CCN(C1CCC1)CC2)c1ccc(-n2ccnc2)cn1`: the inhibition came out at 1.81% in experiment [1], 2.97% in experiment [2] and 2.28% in experiment [3].

Turning to `O=S(=O)(NC1CCN(c2ccnc3ccccc23)C1)c1ccc(OC(F)(F)F)cc1` (stereo not drawn), the inhibition is 2.25% in experiment [1], -0.51% in experiment [2] and 2.41% in experiment [3].

On to `Oc1cccc2ccc(Nc3ccccn3)nc12`, for which the inhibition in experiment [1] was 0.94%; in experiment [2] it was 2.29%; in experiment [3] it was -0.77%.

`CN(C)c1ccc(-c2csc(C(=O)NC3CCCCN(CCC(C)(C)C)C3)c2)cc1` (stereo not drawn): the inhibition was 2.51% in experiment [1], 2.15% in experiment [2] and 0.68% in experiment [3].

For `Cc1ccc(Oc2c(-c3ccccc3CN3CCCC3CN(C)C)cnn(C)c2=O)cn1` (stereo not drawn), the inhibition in experiment [1] worked out at 6.33%; in experiment [2] it was 4.63%; in experiment [3] it was 5.57%.

Consider `CC1(C)N=C(N)N=C(N)N1c1ccc(I)cc1`, for which the inhibition in experiment [1] is 5.79%; in experiment [2], 5.57%; in experiment [3], 6.6%.

(Values after ChEMBL document CHEMBL3433997, “St. Jude Leishmania screening dataset” (2016).)
